From PubChem BioAssay
Only some compounds are listed: those with a hit (about 3.1% of all), similar ones and a draw of the others.
BRCA1 expr act = increases BRCA1 expression; MCF7-BRCA1-FFLuc reporter, luminescence, 48 h; response scale: scaled: vehicle 0%, 10 µM genistein 100%; Potency, µM (titrated, usually from 46.1 µM), for inactives: top-dose activation, most hits filed as activators; 380,000 compounds, 1.1% hits; further: potency means the concentration at half of the fitted maximal effect; nearly all actives have a fitted effect of over 80% in size
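Activators of BRCA1 expression were detected as increased firefly luciferase luminescence in engineered MCF7 cells after 48 h compound incubation. Signals were scaled to genistein 10 microM as full activation.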
IL-2 act = activators of IL-2; IL-2 activation reporter assay, cell-based qHTS; stimulated with anti-CD3/CD4/CD28 beads; in transgenic mouse T cells; AID 652025; 360,000 compounds, 0.065% hits; activation, % (series mostly up to about 46 µM); in the data active means activation above about 50%; inconclusive means mostly about 30% to 49%; further: 0% is about no effect
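Unstimulated transgenic mouse T cells preincubated 60 min with compound, then stimulated with anti-CD3/anti-CD4-coated beads plus anti-CD28 for 18 h at 37 degrees C. IL-2 response read as EGFP and DsRed fluorescence by plate cytometry.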
ELG1 repair inh = inhibitors of ELG1-dependent DNA repair in HEK293T cells. HEK293T ELG1-luciferase reporter, luminescence, 16 h; DNA damage induced by 5-fluorouridine. Potency, µM (series often up to 46.1 µM), for the others: at the highest dose activity change, negative = inhibition, actives largely listed as inhibitors. 330,000 compounds, 2.3% hits. AID 504467; further: potency means the concentration at half of the fitted maximal effect; on the % scale 0 is the no-effect control and ±100 the full control effect; nearly all actives have a fitted effect of over 55% in size
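5-Fluorouridine DNA damage + compound/DMSO, 2,000 cells/well, 16 h, 37 °C/5% CO2. ONE-Glo, 30 min RT, luminescence. Readout = decrease in reporter signal.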
Nrf2 activator = activates Nrf2 signaling. AREc32 ARE-luciferase reporter (MCF7-derived line), luminescence, 24 h. Potency, µM (highest dose often 46.1 µM), inactives show at the top dose activation, actives largely listed as activators. 410,000 compounds, 0.31% hits; further: potency means the concentration at half of the fitted maximal effect; % of control where 0% means no effect; nearly all actives have a fitted effect of over 65% in size
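Quantitative high-throughput format: AREc32 reporter cells, 1000 per well, received compound by pin transfer and were incubated 24 hr at 37 deg C, 5% CO2, before Steady-Glo luminescence detection.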
The depositor's hits bear a star; ? = inconclusive; · = no result shown. Unless noted, the call rests on the fitted dose curve; in most records, active means well fitted curve in the direction sought with a large enough effect; inconclusive means small, poorly fitted or top-dose-only effect, or another doubt; inactive means no such curve, though single readings can be large; an effect the other way counts as inactive or inconclusive.

SMILES	BRCA1 expr act	IL-2 act	ELG1 repair inh	Nrf2 activator
C#C[C@]1(O)CC[C@H]2[C@@H]3CCC4=Cc5nc6nc7ccccc7n6cc5C[C@]4(C)[C@H]3CC[C@@]21C	9%	7	7.9µM*	?
C[C@H]1CCC[C@H](O)CCCCCc2cc(O)cc(O)c2C(=O)O1	-19%	0	7.3µM*	0%
O=C(c1cc2ccccn2n1)N1CCN(Cc2ccccc2)CC1	10µM*	0	13%	0%
O=c1c2ccccc2nc(/C=C\c2ccc(F)cc2)n1-c1ccccc1F	·	·	·	4%
C[C@]12CC[C@H](O)C[C@H]1CCC1C2CC[C@]2(C)[C@@H](c3ccc(=O)oc3)C[C@H]3O[C@]132 (stereo not given in full)	-49%	·	·	·
COc1ccc(/C=C2\SC(=O)N(CCn3cnnn3)C2=O)cc1	75%	-2	?	4%
C/C(CC(=O)Nc1ccc(Cl)cn1)=N\NC(=O)Cc1cccs1	15%	-1	?	7%
CCOC(=O)C1=Nc2ccccc2/C1=C\c1c(O)n(C)c(=O)n(C)c1=O	-1%	0	21µM*	4%
COc1cc([C@@H]2c3cc4c(c(O)c3C[C@H]3COC(=O)[C@@H]32)OCO4)cc(OC)c1OC	-58%	·	·	·
NS(=O)(=O)c1ccc(CCNC(=O)c2ccc(Cl)c(S(=O)(=O)N3CCCCC3)c2)cc1	-52%	-1	16µM*	0%
C[C@]12CC[C@H](N)CC1=CCC1C2CC[C@@]2(C)C1CC[C@@H]2O (stereo not given in full)	-69%	0	16µM*	6%
C/C(=C\c1ccc(N(C)C)cc1)[N+](=O)[O-]	-83%	-5	?	?
Cc1ccccc1Cn1cccc(C(=O)Nc2cc(Cl)ccc2C#N)c1=O	-10%	·	·	?
COc1ccc2nc(NC3=NCCN3)sc2c1	1.3µM*	1	?	7%
CC1CCC/C=C/C2CC(O)CC2C(O)/C=C/C(=O)O1 (stereo not given)	?	0	0.65µM*	0%
CCn1c(C)[n+](CC(O)COCC2CC=CCC2)c2ccccc21 (stereo not given)	-44%	-1	?	-1%
Nc1c2c(nc3sc4c(c13)CCCC4)CCCC2	4.5µM*	-2	-10%	3%
CCN(CC)c1ccc(/C=N/c2sc3c(c2C#N)C2CCN3CC2)c(O)c1	-25%	53*	?	2%
CN(Cc1cccc(-c2ccncc2)c1)C(=O)Oc1ccccc1Cc1ccccc1	-18%	-1	·	4%
COc1ccc(NC(=O)CCCn2c(=O)oc3ccccc32)cc1Cl	7.1µM*	1	?	1%
COc1ccc(NC(=O)CCOc2cc(C)ccc2C)cc1S(=O)(=O)N1CCCCC1	-54%	-1	23µM*	2%
CNc1ccc2oc(C[C@H]3O[C@@]4(CC[C@H]3C)O[C@H]([C@H](C)C(=O)c3ccc[nH]3)[C@H](C)C[C@H]4C)nc2c1C(=O)O	-69%	1	5.8µM*	-3%
Cn1c(=O)oc2cc(NC(=O)CCl)ccc21	-44%	-5	?	7.9µM*
C[C@]12CC[C@@H](O)CC1=CCC1C2CC[C@@]2(C)C1CC[C@@H]2N (stereo not given in full)	-32%	0	9%	2%
O=C(c1ccccc1F)N1CCN(Cc2nc3sc4c(c3c(=O)[nH]2)CCCC4)CC1	-36%	4	16µM*	0%
SMILES	BRCA1 expr act	IL-2 act	ELG1 repair inh	Nrf2 activator
COC(=O)c1ccc(NC(=O)CSc2nc3ccc(N4C(=O)C5C6C=CC(C6)C5C4=O)cc3s2)cc1 (stereo not given)	-88%	-3	13µM*	0%
O=C1NC(=O)C(CCc2ccncc2)(Cc2cccc(Cl)c2Cl)C(=O)N1c1ccc(Br)cc1 (stereo not given)	-80%	0	16µM*	0%
COc1ccc(NC(c2ccccc2F)P(=O)(Oc2ccccc2)Oc2ccccc2)cc1 (stereo not given)	-22%	-3	18µM*	3%
CCOC(=O)c1ccc(N=C(CC)c2c(O)n(C)c(=O)n(C)c2=O)cc1	15%	-1	-18%	1%
Nc1ccc2c(c1)oc1ccccc12	7.1µM*	0	?	4%
ClCCN(CCCl)c1ccc(C=Nc2ccncc2)cc1	0%	·	·	·
COCCCn1c(-c2ccc(OC)cc2)cc(C(=O)NC2CCCCCCC2)c1C	-83%	12	23µM*	21%
CCC(=NCc1ccc(F)cc1)c1c(O)n(C)c(=O)n(C)c1=O	-78%	-4	7.9µM*	0%
Cn1c(=O)oc2cc(S(=O)(=O)CCC(=O)NCCc3ccccc3)ccc21	10%	0	?	1%
Oc1ccc2c3c1O[C@H]1[C@@H](O)CC[C@@]4(O)C(C2)N(CC2CCC2)CCC314 (stereo not given in full)	2%	·	·	·
CC(C)CCOP(=O)(c1ccc(N(C)C)cc1)C(O)c1ccc(Cl)cc1Cl (stereo not given)	-97%	-1	?	0%
COc1ccc(C(=O)CN2CCCCC2)cc1	51%	-3	?	0%
CCC(=Nc1ccc(Cc2ccncc2)cc1)c1c(O)n(C)c(=O)n(C)c1=O	0%	-2	7.3µM*	0%
CCOC(=O)c1ccc(N2Cc3ccccc3C2=NC(=O)c2cccc([N+](=O)[O-])c2)cc1	5µM*	1	·	0%
C/C(=N\Nc1ccccc1)c1c(O)[nH]c(=O)[nH]c1=O	-22%	0	5.2µM*	3%
C#CC1(O)CCC2C3CCC4=C/C(=N/OCC(=O)NCC(=O)NC(C(=O)O)C(C)C)CC[C@]4(C)C3CC[C@@]21C (stereo not given in full)	-15%	-3	?	2%
CSc1ccccc1NC(=O)CN(C)CC(=O)c1[nH]c(C)c(C(C)=O)c1C	-12%	-1	16µM*	1%
Cc1ccccc1NP(=O)(Oc1ccccc1F)Oc1ccccc1F	-11%	1	23µM*	0%
Cn1c(O)c(C=Nc2ccccc2-c2ccccc2)c(=O)n(C)c1=O	0%	0	-8%	0%
CN(Cc1ccccc1)C(=O)c1ccc(NC(=O)C2CCN(C(=O)OC(C)(C)C)CC2)cc1	-30%	-4	10µM*	3%
O=C(Cc1c(O)c2ccccc2oc1=O)c1ccc(F)cc1	1%	0	?	10%
O=P(Nc1ccccc1)(Nc1ccccc1)Oc1cccc(Cl)c1	-2%	-2	16µM*	0%
CC1Oc2cc3c(-c4c(O)cc(O)c5c(O)c6c(cc45)OC(C)C(C)C6=O)c(O)cc(O)c3c(O)c2C(=O)C1C (stereo not given)	-76%	-1	6.5µM*	0%
O=C(N/N=C\c1ccc(COc2ccc([N+](=O)[O-])cc2)o1)c1cccc(Cl)c1	-38%	-2	?	2%
CN(C)c1ccc(/C=C/[N+](=O)[O-])cc1	45%	97*	?	0%
O=C(c1cc2ccccn2n1)N1CCC2(CC1)OCCO2	4%	0	7%	-1%
